Key:
[1] = target: RAC-alpha serine/threonine-protein kinase (Homo sapiens) (UniProt P31749); details: at 0.1 µM
[2] = target: RAC-alpha serine/threonine-protein kinase (Homo sapiens) (UniProt P31749); details: at 1 µM
[3] = target: RAC-beta serine/threonine-protein kinase (Homo sapiens) (UniProt P31751); details: at 0.1 µM
[4] = target: RAC-beta serine/threonine-protein kinase (Homo sapiens) (UniProt P31751); details: at 1 µM
[5] = target: RAC-gamma serine/threonine-protein kinase (Homo sapiens) (UniProt Q9Y243); details: at 0.1 µM
Sequence of RAC-gamma serine/threonine-protein kinase (Homo sapiens) (Q9Y243 whole entry): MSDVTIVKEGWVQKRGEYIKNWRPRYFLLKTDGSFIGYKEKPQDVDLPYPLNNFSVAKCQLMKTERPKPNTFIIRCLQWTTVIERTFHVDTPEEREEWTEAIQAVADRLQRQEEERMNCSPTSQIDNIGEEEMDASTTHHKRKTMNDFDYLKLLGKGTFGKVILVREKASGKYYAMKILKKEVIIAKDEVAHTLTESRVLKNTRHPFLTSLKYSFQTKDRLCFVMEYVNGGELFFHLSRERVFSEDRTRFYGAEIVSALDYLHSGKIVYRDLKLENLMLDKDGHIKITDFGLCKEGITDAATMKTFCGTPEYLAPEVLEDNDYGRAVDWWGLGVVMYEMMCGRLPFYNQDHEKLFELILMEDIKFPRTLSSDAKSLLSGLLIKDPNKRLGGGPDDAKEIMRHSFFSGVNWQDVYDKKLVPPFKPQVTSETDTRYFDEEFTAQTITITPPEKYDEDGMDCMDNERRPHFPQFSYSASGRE

[6] = target: RAC-gamma serine/threonine-protein kinase (Homo sapiens) (UniProt Q9Y243); details: at 1 µM
[7] = target: G protein-coupled receptor kinase 6 (Homo sapiens) (UniProt P43250); details: at 0.1 µM
Sequence of G protein-coupled receptor kinase 6 (Homo sapiens) (P43250 whole entry, looked up): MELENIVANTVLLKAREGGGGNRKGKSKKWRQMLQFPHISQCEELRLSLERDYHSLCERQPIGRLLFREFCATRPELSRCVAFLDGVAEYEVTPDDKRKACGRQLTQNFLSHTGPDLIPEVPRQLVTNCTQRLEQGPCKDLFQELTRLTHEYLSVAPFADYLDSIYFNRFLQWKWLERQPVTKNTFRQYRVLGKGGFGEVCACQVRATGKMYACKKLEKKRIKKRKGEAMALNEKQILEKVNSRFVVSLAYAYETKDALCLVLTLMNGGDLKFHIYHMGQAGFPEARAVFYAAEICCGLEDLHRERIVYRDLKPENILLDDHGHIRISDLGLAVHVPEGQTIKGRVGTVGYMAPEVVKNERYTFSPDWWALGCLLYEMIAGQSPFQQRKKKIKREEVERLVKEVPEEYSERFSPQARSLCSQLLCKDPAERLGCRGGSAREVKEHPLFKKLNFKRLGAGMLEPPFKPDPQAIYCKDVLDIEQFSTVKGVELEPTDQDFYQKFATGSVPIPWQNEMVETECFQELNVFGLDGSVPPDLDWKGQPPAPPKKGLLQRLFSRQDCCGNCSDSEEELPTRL

[8] = target: G protein-coupled receptor kinase 6 (Homo sapiens) (UniProt P43250); details: at 1 µM
[9] = target: T1, Rhodopsin kinase GRK7 (Homo sapiens) (UniProt Q8WTQ7); details: at 0.1 µM
T1 sequence (whole entry): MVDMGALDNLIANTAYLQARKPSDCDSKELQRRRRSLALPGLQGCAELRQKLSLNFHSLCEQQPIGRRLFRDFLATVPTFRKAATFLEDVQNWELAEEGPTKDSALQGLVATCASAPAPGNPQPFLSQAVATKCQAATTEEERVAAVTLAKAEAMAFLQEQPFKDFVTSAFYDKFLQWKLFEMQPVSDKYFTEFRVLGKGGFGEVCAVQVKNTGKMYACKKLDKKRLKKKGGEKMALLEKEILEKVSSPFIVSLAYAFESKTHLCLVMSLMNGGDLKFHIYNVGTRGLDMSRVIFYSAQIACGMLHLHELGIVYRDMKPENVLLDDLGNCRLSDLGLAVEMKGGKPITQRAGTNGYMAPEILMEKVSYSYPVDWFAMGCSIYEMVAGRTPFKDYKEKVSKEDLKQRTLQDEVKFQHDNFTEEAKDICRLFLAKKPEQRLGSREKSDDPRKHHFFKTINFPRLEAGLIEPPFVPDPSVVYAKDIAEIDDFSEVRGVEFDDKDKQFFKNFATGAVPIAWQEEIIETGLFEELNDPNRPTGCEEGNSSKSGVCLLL

[10] = target: T1, Rhodopsin kinase GRK7 (Homo sapiens); details: at 1 µM
[11] = target: Serine/threonine-protein kinase MRCK alpha (Homo sapiens) (UniProt Q5VT25); details: at 0.1 µM
[12] = target: Serine/threonine-protein kinase MRCK alpha (Homo sapiens) (UniProt Q5VT25); details: at 1 µM
[13] = target: Serine/threonine-protein kinase MRCK beta (Homo sapiens) (UniProt Q9Y5S2); details: at 0.1 µM
Sequence of Serine/threonine-protein kinase MRCK beta (Homo sapiens) (Q9Y5S2 whole entry): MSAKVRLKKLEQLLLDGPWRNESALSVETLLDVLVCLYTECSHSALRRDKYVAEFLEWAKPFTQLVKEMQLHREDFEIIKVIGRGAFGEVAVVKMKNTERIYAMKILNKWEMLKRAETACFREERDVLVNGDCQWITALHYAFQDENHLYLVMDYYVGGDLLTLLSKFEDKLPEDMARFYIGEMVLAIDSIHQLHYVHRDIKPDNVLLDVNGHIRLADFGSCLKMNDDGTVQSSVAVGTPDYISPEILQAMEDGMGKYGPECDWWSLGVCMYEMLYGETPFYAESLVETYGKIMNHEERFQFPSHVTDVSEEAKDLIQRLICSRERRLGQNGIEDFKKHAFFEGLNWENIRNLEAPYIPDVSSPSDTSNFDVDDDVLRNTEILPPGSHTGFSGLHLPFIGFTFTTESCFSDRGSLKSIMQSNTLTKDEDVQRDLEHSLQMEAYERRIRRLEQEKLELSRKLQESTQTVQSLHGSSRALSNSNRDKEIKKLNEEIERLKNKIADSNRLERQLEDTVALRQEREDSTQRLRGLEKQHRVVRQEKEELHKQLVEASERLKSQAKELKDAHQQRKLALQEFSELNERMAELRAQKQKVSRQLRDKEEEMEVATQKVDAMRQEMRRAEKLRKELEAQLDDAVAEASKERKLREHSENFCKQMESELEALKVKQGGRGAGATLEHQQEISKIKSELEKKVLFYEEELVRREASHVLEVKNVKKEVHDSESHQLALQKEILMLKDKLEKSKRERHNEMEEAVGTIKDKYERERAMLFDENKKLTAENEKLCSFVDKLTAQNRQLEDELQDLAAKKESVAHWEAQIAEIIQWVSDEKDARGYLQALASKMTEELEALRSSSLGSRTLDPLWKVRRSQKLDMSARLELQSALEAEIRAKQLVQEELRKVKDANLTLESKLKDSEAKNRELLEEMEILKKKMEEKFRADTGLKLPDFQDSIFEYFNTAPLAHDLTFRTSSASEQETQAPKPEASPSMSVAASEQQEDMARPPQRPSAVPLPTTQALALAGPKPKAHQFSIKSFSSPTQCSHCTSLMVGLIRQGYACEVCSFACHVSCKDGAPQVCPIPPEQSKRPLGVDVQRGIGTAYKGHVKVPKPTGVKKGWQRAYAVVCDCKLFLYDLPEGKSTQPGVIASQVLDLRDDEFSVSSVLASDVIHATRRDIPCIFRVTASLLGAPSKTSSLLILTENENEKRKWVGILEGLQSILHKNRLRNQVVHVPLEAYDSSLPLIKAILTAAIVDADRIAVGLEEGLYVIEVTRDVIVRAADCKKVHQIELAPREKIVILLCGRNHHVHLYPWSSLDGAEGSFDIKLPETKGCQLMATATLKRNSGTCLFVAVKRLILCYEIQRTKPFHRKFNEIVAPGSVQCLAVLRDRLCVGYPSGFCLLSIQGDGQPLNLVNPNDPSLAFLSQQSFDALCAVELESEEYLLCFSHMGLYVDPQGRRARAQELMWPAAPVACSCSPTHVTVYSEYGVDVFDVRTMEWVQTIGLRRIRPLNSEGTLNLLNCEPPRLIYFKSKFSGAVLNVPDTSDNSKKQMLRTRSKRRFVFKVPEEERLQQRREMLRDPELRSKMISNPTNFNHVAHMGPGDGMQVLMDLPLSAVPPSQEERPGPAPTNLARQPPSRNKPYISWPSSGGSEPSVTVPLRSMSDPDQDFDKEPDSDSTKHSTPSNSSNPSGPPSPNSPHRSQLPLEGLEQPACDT

[14] = target: Serine/threonine-protein kinase MRCK beta (Homo sapiens) (UniProt Q9Y5S2); details: at 1 µM
[15] = target: Ribosomal protein S6 kinase alpha-5 (Homo sapiens) (UniProt O75582); details: at 0.1 µM
Sequence of Ribosomal protein S6 kinase alpha-5 (Homo sapiens) (O75582 whole entry, looked up): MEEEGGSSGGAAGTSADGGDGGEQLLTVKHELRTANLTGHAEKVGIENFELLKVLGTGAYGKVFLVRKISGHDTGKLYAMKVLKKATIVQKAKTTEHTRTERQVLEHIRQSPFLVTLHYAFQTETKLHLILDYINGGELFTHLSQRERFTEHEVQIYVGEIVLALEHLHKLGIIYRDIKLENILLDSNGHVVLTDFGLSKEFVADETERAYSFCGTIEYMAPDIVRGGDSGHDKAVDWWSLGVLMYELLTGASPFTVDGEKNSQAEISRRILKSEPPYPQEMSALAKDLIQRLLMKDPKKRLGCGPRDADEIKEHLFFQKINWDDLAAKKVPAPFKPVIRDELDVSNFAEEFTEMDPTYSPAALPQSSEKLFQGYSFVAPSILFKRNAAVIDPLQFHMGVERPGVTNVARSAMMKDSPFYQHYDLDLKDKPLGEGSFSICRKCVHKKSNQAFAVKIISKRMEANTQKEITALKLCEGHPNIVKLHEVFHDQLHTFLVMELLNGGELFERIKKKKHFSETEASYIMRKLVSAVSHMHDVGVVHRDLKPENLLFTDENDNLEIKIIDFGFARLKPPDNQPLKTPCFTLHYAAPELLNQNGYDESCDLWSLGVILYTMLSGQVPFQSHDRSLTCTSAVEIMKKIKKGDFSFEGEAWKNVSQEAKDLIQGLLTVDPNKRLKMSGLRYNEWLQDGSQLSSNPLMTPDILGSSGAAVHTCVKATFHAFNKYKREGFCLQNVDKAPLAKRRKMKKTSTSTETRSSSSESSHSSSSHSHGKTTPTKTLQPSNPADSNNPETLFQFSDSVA

[16] = target: Ribosomal protein S6 kinase alpha-5 (Homo sapiens) (UniProt O75582); details: at 1 µM
[17] = target: Ribosomal protein S6 kinase alpha-4 (Homo sapiens) (UniProt O75676); details: at 0.1 µM
Sequence of Ribosomal protein S6 kinase alpha-4 (Homo sapiens) (O75676 whole entry, looked up): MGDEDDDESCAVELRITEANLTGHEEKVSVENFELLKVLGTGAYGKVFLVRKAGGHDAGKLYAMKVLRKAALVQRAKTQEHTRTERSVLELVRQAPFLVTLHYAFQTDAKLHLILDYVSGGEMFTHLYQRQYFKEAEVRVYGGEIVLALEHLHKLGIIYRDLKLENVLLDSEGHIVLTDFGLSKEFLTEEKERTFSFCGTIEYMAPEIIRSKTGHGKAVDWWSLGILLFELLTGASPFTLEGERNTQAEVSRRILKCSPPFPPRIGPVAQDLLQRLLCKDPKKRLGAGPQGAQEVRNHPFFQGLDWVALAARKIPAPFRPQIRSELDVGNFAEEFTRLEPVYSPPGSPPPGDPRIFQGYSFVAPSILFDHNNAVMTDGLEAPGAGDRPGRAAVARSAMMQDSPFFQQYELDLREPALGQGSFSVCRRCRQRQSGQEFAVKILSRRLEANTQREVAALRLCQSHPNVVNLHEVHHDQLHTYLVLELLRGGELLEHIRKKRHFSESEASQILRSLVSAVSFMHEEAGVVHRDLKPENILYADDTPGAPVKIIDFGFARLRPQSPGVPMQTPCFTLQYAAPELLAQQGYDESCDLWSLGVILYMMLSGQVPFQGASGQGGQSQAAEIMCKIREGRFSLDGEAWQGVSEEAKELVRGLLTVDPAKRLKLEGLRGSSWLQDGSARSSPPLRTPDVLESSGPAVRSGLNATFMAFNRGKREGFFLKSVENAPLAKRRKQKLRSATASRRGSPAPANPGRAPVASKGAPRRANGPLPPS

[18] = target: Ribosomal protein S6 kinase alpha-4 (Homo sapiens) (UniProt O75676); details: at 1 µM
[19] = target: Ribosomal protein S6 kinase beta-1 (Homo sapiens) (UniProt P23443); details: at 0.1 µM
[20] = target: Ribosomal protein S6 kinase beta-1 (Homo sapiens) (UniProt P23443); details: at 1 µM

Sequence of RAC-beta serine/threonine-protein kinase (Homo sapiens) (P31751 whole entry): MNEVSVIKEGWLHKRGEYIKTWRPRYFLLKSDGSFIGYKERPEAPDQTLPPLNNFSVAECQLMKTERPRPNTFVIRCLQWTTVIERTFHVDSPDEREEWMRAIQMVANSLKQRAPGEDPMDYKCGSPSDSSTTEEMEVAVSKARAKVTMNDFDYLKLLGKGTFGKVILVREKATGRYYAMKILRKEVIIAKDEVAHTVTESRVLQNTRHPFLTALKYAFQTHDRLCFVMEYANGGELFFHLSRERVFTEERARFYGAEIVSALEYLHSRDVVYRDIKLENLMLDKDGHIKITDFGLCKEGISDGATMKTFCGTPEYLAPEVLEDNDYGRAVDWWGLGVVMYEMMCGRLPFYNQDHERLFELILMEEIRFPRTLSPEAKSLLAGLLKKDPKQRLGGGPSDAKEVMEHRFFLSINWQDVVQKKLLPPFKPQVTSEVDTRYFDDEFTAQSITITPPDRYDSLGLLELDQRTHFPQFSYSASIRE

Structure (SMILES)	inhibition [1]	inhibition [2]	inhibition [3]	inhibition [4]	inhibition [5]	inhibition [6]	inhibition [7]	inhibition [8]	inhibition [9]	inhibition [10]	inhibition [11]	inhibition [12]	inhibition [13]	inhibition [14]	inhibition [15]	inhibition [16]	inhibition [17]	inhibition [18]	inhibition [19]	inhibition [20]
Cc1ccc(-c2cc3c(NC(=O)C4CC4)ncnc3o2)cc1	0.96%	1.39%	1.6%	1.7%	3.51%	2.62%	3.77%	-1.16%	4%	1.88%	-0.24%	0.37%	1.15%	1.58%	3.67%	3.15%	2.15%	4.27%	2.29%	1.52%
O=C(O[C@H]1CN[C@H](C#Cc2cc3ncnc(Nc4ccc5c(cnn5Cc5ccccc5)c4)c3s2)C1)N1CCOCC1	-0.59%	-0.52%	-0.56%	-0.1%	-1.03%	0.11%	-0.66%	2.38%	2.39%	0.44%	0.53%	-6.83%	-0.65%	-2.08%	-1.78%	-2.26%	0.14%	-0.97%	-0.07%	-1.65%
NS(=O)(=O)c1ccc(N/N=C2\C(=O)Nc3ccc(C(=O)NCc4ccncc4)cc32)cc1	1.33%	1.28%	2.42%	1.92%	1.54%	1.99%	5.6%	21.9%	2.04%	6.72%	0.07%	3.72%	-0.38%	2.29%	5.11%	9.08%	3.9%	14.5%	1.29%	6.6%
Cn1c(-c2nonc2N)nc2cnccc21	0.27%	0.36%	2.48%	1.66%	1.14%	1.35%	3.53%	4%	4.22%	2.15%	1.33%	10.3%	3.02%	14.4%	32.7%	72.4%	7.86%	39.6%	19.8%	66.6%
CN1CCC(n2cnc(-c3ccc(F)cc3)c2-c2ccnc(NCCO)n2)CC1	0.7%	1.07%	1.3%	1.3%	1.33%	2.14%	4.71%	6.12%	4.41%	7.73%	0.14%	2.92%	-1.48%	0.28%	3.35%	4.7%	1.86%	4.02%	0.69%	1.98%
Cc1nnc(-c2cccc(-c3ccc(C(=O)NCC4CC4)cc3)c2)o1	0.55%	1.35%	2.63%	1.84%	1.35%	1.48%	3.35%	10.4%	6.78%	6.04%	-0.4%	2.11%	-0.19%	-0.8%	4.52%	3.95%	3.13%	3.75%	1.6%	3.46%
O=C1Nc2ccccc2/C1=C1\CCc2cc(O)ccc21	1.29%	1.37%	1.86%	4.03%	3.35%	1.29%	2.32%	15%	3.45%	11.4%	0.14%	0.38%	1.68%	1.65%	1.96%	10.1%	16.3%	56.7%	2.81%	11.6%
Cc1c2ccc(N(C)c3ccnc(Nc4cccc(S(N)(=O)=O)c4)n3)cc2nn1C	-2.15%	-4.81%	-2.16%	-3.49%	-0.07%	-4.61%	-0.96%	1.02%	3.31%	8.97%	-0.27%	0.18%	0.8%	0.18%	2.9%	1.29%	2.14%	5.76%	2.59%	2.64%
CS(=O)(=O)CCNCc1ccoc1-c1ccc2ncnc(Nc3ccc(OCc4ccccc4)cc3)c2c1	-0.19%	0.18%	-0.24%	0.41%	-0.09%	2.03%	0.69%	1.77%	4.11%	-0.84%	-1.71%	-3.38%	-0.65%	-2.47%	-0.3%	-2.16%	0.88%	-1.22%	-1.12%	-1.32%
Fc1ccc(Nc2nccc(-c3c(-c4ccc(C(F)(F)F)cc4)nn4ncccc34)n2)cc1F	1.15%	1.34%	0.91%	1.4%	1.72%	1.36%	0.33%	-0.08%	2.15%	-0.32%	-0.28%	-1.12%	-0.35%	1.04%	2.66%	2.7%	-0.61%	2%	1.31%	0.33%
NS(=O)(=O)c1cccc(N/C=C2\C(=O)Nc3ccccc32)c1	0.57%	0.97%	1.32%	1.98%	1.37%	0.33%	3.98%	11.5%	2.36%	9.13%	0.02%	0.03%	0.57%	2.14%	10.2%	14.8%	2.95%	18.6%	2.13%	8%
CN(c1ccc(NC(=O)NCCN2CCOCC2)cc1)c1ccnc(Nc2ccc(CS(C)(=O)=O)cc2)n1	0.71%	-0.42%	0.78%	0.37%	0.73%	0.19%	4.41%	7.67%	3.45%	5.28%	-0.04%	2.59%	0.01%	0.6%	3.04%	3.65%	2.62%	3.19%	1.53%	1.23%
COc1cccc(-n2ncc3c(N/N=C/c4ccc(C(=O)NCCN(C)C)cc4)ncnc32)c1	0.53%	-4.74%	1.29%	-2.95%	1.33%	-1.17%	-2.74%	-7.47%	1.52%	-8.73%	2.1%	7.78%	2.49%	8.24%	3.26%	8.01%	1.32%	4.69%	4.61%	20.9%
COc1cc2c(cc1Nc1nc(Nc3cccc(F)c3C(N)=O)c3cc[nH]c3n1)N(C(=O)CN1CCN(C(C)C)CC1)CC2	0.64%	1.39%	1.31%	3.18%	1.35%	3.89%	7.5%	26.5%	6.57%	18.7%	6.36%	5.12%	0.17%	2.33%	1.4%	3.93%	1.44%	3.9%	2.23%	2.83%

— ChEMBL document CHEMBL1961873, “Compounds: GSK PKIS; Assays: Nanosyn kinase panel” (2012)
